Source: PubChem BioAssay (The Scripps Research Institute Molecular Screening Center)
The list is not random: actives were taken first. Their share in the collection is about 2.4%.
CHRM1 agonist: human M1 muscarinic receptor agonists, primary screen, Fluo-8 calcium fluorescence, CHO-K1 cells, HTS | CHO-K1 hM1, agonist mode; 0% DMSO, 100% acetylcholine EC100 | activation, % at 3 µM | 0.33% of 360,000 active;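 active = activation above the run's mean compound activation plus 3 SD, cut at about 16% in these data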;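 also: peak over basal fluorescence ratio within a 140 s kinetic read after compound addition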
Target sequence (P11229 whole entry, looked up): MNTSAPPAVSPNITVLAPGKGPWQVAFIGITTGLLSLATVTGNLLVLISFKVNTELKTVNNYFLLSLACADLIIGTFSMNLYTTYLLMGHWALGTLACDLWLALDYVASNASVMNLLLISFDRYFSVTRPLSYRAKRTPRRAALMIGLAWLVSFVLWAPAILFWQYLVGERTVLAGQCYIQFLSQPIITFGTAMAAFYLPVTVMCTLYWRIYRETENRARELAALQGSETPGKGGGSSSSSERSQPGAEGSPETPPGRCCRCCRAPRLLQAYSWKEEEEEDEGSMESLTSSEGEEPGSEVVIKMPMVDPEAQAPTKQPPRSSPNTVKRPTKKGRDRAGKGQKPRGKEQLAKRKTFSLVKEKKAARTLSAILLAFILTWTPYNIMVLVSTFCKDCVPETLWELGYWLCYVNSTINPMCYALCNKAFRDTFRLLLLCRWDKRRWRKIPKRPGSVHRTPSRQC
M1 PAM: human M1 muscarinic receptor positive allosteric modulators, primary screen, CHO-K1 cells, Fluo-8 calcium fluorescence, 1536-well; Muscarinic acetylcholine receptor M1 (Homo sapiens), P11229; CHO-K1 hM1, ACh EC20; 0% = ACh EC20, 100% = maximal ACh; activation, % at 3 µM; 0.088% of 360,000 active; in the data active = activation above about 19%, passing the limit was not always enough
CHRM1 antagonist: human M1 muscarinic receptor antagonists, primary screen, CHO-K1 cells, Fluo-8 calcium fluorescence, 1536-well | 1.3% of 360,000 active | CHO-K1 hM1, ACh EC80 antagonist | Muscarinic acetylcholine receptor M1 (Homo sapiens), P11229 | inhibition, % at 3 µM | AID 588852, 2011;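 active = percent inhibition above its own plate's cutoff, namely the mean of that plate's compound wells plus 3 SD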;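 also: peak over basal fluorescence ratio during 140 s after agonist addition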
CHO-K1 Ca PAM: nonselective calcium activators in parental CHO-K1 cells, primary screen, counter-screen for M1 PAM project, cell-based, Fluo-8 calcium fluorescence, full deck, 1536-well | ATP EC20; 0% at ATP EC20, 100% at ATP max | activation, % at 3 µM | 0.02% of 360,000 active | AID 602247, 2012;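 active = activation above the run cutoff, the mean activation of all test compounds plus 3 SD, cut at about 40% in these data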;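 also: peak over basal fluorescence ratio in a 140 s read after ATP addition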
CHO-K1 Ca ag: counter-screen for M1 agonists: effect in parental CHO-K1 cells. Fluo-8 calcium fluorescence; scaled to maximal ATP response, vehicle zero. activation, % at 3 µM. 0.48% of 360,000 active. AID 602248, 2012; in the data active = activation above about 15%;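 also: untransfected CHO-K1 host cells lacking M1 receptor as counterscreen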
CHO-K1 Ca antag: M1 antagonist counterscreen hit in parental CHO-K1 cells | inhibition, % at 3 µM | AID 602250 | 0.6% of 360,000 active | ATP-induced calcium, Fluo-8 fluorescence;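 active = inhibition above a per-plate cutoff, the plate's mean sample inhibition plus 3 SD, cut at about 24% in these data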
Each line names hits and unclear results; the compound was inactive in the other large screens.

CCC1(Oc2ccccc2)C(=O)NC(=O)NC1=O	none
Cc1ccc(CN2C3CCCC2CC(NC(=O)Nc2cccc(F)c2)C3)cc1 (configuration not stated)	CHRM1 antagonist 38
O=C(CCCc1ccccc1)NCCc1cnc[nH]1	none
Cc1ccc(C)c(NP(=O)(Oc2ccccc2)Oc2ccccc2)c1	CHRM1 antagonist 36
CC(=Nc1ccccc1N)c1c(O)n(C)c(=O)n(C)c1=O	none
CCC1(C)OC(c2ccccc2)=C/C(=C/C=C2C(=O)NC(=O)NC2=O)O1 (configuration not stated)	CHRM1 agonist 23
O=c1[nH]c(=S)n(Cc2ccc(F)cc2)c(O)c1C=NCC1CCCO1 (configuration not stated)	none
C[N+](C)(C)CC#CCOC(=O)Nc1cccc(Cl)c1	CHRM1 agonist 91, CHRM1 antagonist 88
Cc1[nH]c2ccc(OC(F)(F)F)cc2c1CCNCc1ccc(Cl)cc1	none
O=C(Nc1cccc(Cl)c1)N1C[C@H]2C[C@@H](C1)c1cccc(=O)n1C2	none
CCOC(=O)C1CCCN(c2ccc([N+](=O)[O-])c3nonc23)C1 (configuration not stated)	CHRM1 agonist 298, CHRM1 antagonist 70, CHO-K1 Ca ag 157, CHO-K1 Ca antag 51
Cc1noc(C)c1COc1ccc(C(=O)NCC2(N(C)C)CCCCC2)cc1	none
Clc1cccc(NC2=NCCS2)c1	none
CCN1CCN(Cc2cc(Br)cc(OC)c2O)CC1	CHRM1 antagonist 56
O=c1[nH]c(=S)n(Cc2ccc(F)cc2)c(O)c1/C=N/N1CCCCC1	CHRM1 agonist 27
O=c1[nH]c(O)c(/C=C2\C=Nc3ccc(OCc4ccccc4)cc32)c(=O)[nH]1	none
Cc1ccc(S(=O)(=O)NP(=O)(Oc2ccccc2)Oc2ccccc2)cc1	none
Cc1[nH]c2ccc(OC(F)(F)F)cc2c1CCNCc1cccc([N+](=O)[O-])c1	CHO-K1 Ca ag 35
Clc1cccc(N2CCNCC2)c1	CHO-K1 Ca antag 26
Nc1cc(N2CCNCC2)ccc1[N+](=O)[O-]	none
Oc1c(Br)cc(Br)cc1CN1CCN(Cc2ccccc2)CC1	none
CCOc1cccc(CNCCc2c(C)[nH]c3ccc(OC(F)(F)F)cc23)c1O	CHRM1 antagonist 37, CHO-K1 Ca ag 37, CHO-K1 Ca antag 53
COC(=O)C1=C(c2cccc(NC(C)=O)c2)C[C@@H]2CC[C@H]1N2C	none
Oc1ccc(Cl)c(Cl)c1Cl	CHRM1 antagonist 24
Cc1ccc(C2CC3CCC(C2)N3Cc2ccccc2F)cc1 (configuration not stated)	none
